# Assay results reported in PubChem BioAssay (Tox21).
# Results filed as inconclusive are left out. Active and inactive are the calls of the source. Calls come from the whole dose curve; as a rule, active = well fitted cell-killing curve with a large enough effect in the repeat runs (not every such curve was filed as active); inconclusive = weak or mixed curves, or effect the other way; inactive = no such curve, though single readings can be large or run the other way.
# Assay: qHTS assay to identify small molecule antagonists of the farnesoid-X-receptor (FXR) signaling pathway - cell viability counter screen (AID 743221); note: nearly all actives have a fitted effect of over 50% in size
# Details: FXR-bla HEK293T viability, CellTiter-Glo luminescence, 16 h; series mostly up to 62.6 µM
# Text: National Center for Advancing Translational Sciences [NCATS]
# NIH Chemical Genomics Center [NCGC]
# U.S. Environmental Protection Agency [EPA]
# National Institutes of Environmental Health Sciences [NIEHS]
# National Toxicology Program [NTP]
# U.S. Food and Drug Administration [FDA]
# The farnesoid-X-receptor (FXR), a nuclear hormone receptor, is highly expressed in liver, intestine, kidney and adrenal cortex. Natural ligands of FXR are the bile acids (Cholic acid, Chenodeoxy cholic acid etc). FXR is an important regulator of diverse metabolic pathways, including the bile acid homeostasis, lipid and glucose metabolisms. FXR regulates the expression of target genes by binding either as a monomer or as a heterodimer with the retinoid X receptor (RXR). Numerous studies have reported that FXR exerts protective function during cholestasis, diabetes, liver regeneration, and cancer. To identify compounds that inhibit FXR signaling, GeneBLAzer FXR-UAS-bla HEK 293T cell line (Invitrogen, Carlsbad, CA) containing a beta-lactamase reporter gene under the control of a UAS response element was used to screen the Tox21 10K compound library. The cytotoxicity of the Tox21 compound library against the FXR-bla cell line was tested in parallel by measuring the cell viability using CellTiter-Glo assay in the same wells.
# Tox21 Assay Protocol Summary:
# FXR-bla cells were dispensed at 5000 cells/5uL/well in 1536-well black wall/clear bottom plates using a Multidrop Combi (Thermo Fisher Scientific, Waltham, MA) dispenser. After the assay plates were incubated at 37 C and 5% CO2 for 5 h, 23 nL of compounds dissolved in DMSO, positive controls or DMSO only was transferred to the assay plate by a Pintool station (Kalypsys, San Diego, CA), followed by addition of 1 uL Chenodeoxycholic acid (50 uM, final concentration in the wells). The assay plates were incubated at 37C for 16 h. After 1 uL of LiveBLAzerTM B/G FRET substrate was added using a Bioraptr Flying Reagent Dispenser (FRD) workstation (Beckman Coulter, Indianapolis, IN), the plates were incubated at room temperature for 2 h, and fluorescence intensity was measured by an Envision plate reader (PerkinElmer, Shelton, CT). For cell viability readout that measures cytotoxicity, 4uL/well of CellTiter-Glo reagent was added into the assay plates using a Bioraptr FRD. After 30 min incubation at room temperature, the luminescence intensity in the plates was measured using a ViewLux plate reader (PerkinElmer).
row,SMILES,outcome
1,CCCCCCCCC(=O)Cl,inactive
2,CC(=O)Nc1ccc(S(=O)(=O)Cl)cc1,inactive
3,O=C(OCc1ccccc1)C(=O)OCc1ccccc1,inactive
4,CCCCCCOc1ccccc1C(N)=O,inactive
5,CN(C)CCOCCO,inactive
6,CC(=O)c1sc(C)nc1C,inactive
7,Cc1c(I)c(=O)n(-c2ccccc2)n1C,inactive
8,COCCOC(=O)C1=C(C)NC(C)=C(C(=O)OC(C)C)C1c1cccc([N+](=O)[O-])c1 (stereo not given),inactive
9,CCCCCCCCCCl,inactive
10,O=C(O)c1cc(Br)c(O)c(Br)c1,inactive
11,COc1cc(NS(=O)(=O)c2ccc(N)cc2)nc(OC)n1,inactive
12,O=C(OCC1(COC(=O)c2cccnc2)CCCC(COC(=O)c2cccnc2)(COC(=O)c2cccnc2)C1O)c1cccnc1,inactive
13,COCCc1ccc(OCC2CO2)cc1 (stereo not given),inactive
14,CC(C)(C)c1n[nH]c(=S)n(N)c1=O,inactive
15,ClCCCl,inactive
16,OCCC(F)(F)C(F)(F)C(F)(F)C(F)(F)C(F)(F)C(F)(F)C(F)(F)C(F)(F)F,inactive
17,CC(C)=CCOC(=O)c1ccccc1,inactive
18,N[C@@H](CCC(=O)Nc1ccc([N+](=O)[O-])cc1)C(=O)O,inactive
19,Cc1nc2n(c(=O)c1CCN1CCC(c3noc4cc(F)ccc34)CC1)CCC[C@H]2O,inactive
20,O=C(OCC(O)CO)c1ccccc1Nc1ccnc2c(C(F)(F)F)cccc12 (stereo not given),inactive

row,SMILES,outcome
1,O=C(O)c1cc(Cl)cc([N+](=O)[O-])c1Cl,inactive
2,Cc1cc(C(C)(C)C)c(O)c(C)c1CC1=NCCN1,inactive
3,NNc1nnc(NN)c2ccccc12,inactive
4,CCCC(=O)C(C)=O,inactive
5,CCCCCCCCCCCCCC,inactive
6,NS(=O)(=O)c1cc2c(cc1Cl)CN(C1CCCCC1)C2=O,inactive
7,Nc1ccc(S(=O)(=O)Nc2ccc(Cl)nn2)cc1,inactive
8,Cc1[nH]cnc1-c1ccc(Cl)cc1,inactive
9,CC1COc2ccccc2N1 (stereo not given),inactive
10,Cc1ccc2c(c1)OCC(=O)CO2,inactive
11,Cc1cccc(OCC(O)CNC(C)(C)C)c1C (stereo not given),inactive
12,CC(C)N(c1ccccc1)C(C)C,inactive
13,CCCC/C=C\CCCCCCCCCC=O,inactive
14,C=CC(OCC)OCC,inactive
15,CC(=C(CCOC(=O)C(C)C)SSC(CCOC(=O)C(C)C)=C(C)N(C=O)Cc1cnc(C)nc1N)N(C=O)Cc1cnc(C)nc1N,inactive
16,NS(=O)(=O)c1ccc(NC(=O)CCC(=O)O)cc1,inactive
17,OCCN(CCO)c1cccc(Cl)c1,inactive
18,COCCOCCOCCOCCOCCO,inactive
19,COc1cc(N)ccc1C,inactive
20,CCCC/C=C/C=C\C=O,inactive
